PubChem BioAssay (NCI)
The panel holds about 83,000 compounds, 20% with a hit somewhere; the sample as a whole holds those more often.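 How to read the values: 0–100, growth inhibition (40 = 60% inhibited); 0, no net growth; -100 to 0, cell death (-40 = 40% of starting cells died; -100 = all dead).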 Values without a mark were called inactive. Calls of active or inactive are those of the source. How the source made its calls: active means growth percent below 10; inactive means the rest.

Each molecule was assayed on PC-3 prostate (assay: NCI-60 one-dose screen, 48 h (100 = growth as untreated, 0 = no growth, -100 = all killed)). Conditions: 10 µM unless noted.
CNC(=O)c1cc(Oc2ccc(CC(=O)Nc3cc(C(C)(C)C)cn3C)cc2)ccn1 gave a growth of 75.9%.
In the case of COc1ccccc1C(=O)O/N=C(\N)Cc1cccc2ccccc12, the growth is reported as 78.6%.
In the case of COc1cc(/C=C2\CN(C)C/C(=C\c3cc(CN4CCOCC4)c(O)c(OC)c3)C2=O)cc(CN2CCOCC2)c1O, the growth is reported as 60.8%.
Molecule O=C1c2ccc3c4c(ccc(c24)C(=O)N1CCCCO)C(=O)N(CCCCO)C3=O has a growth of 63%.
For COc1ccc(-c2cc(=O)c3c(OC)c4ccoc4c(/C=C/C=O)c3o2)cc1, the growth was 21.3%.
COc1ccc2occ(C3=C(c4c[nH]c5ccccc45)C(=O)NC3=O)c2c1 was tested, and the growth was 62.7%.
For CCCC(=O)CC(C)=O.CCCC(=O)CC(C)=O.[Cu], the growth was 76.3%.
In the case of O=C(Nc1ccc(N2CCNCC2)cc1)c1[nH]ncc1Nc1cc(C2CC2)ncn1, the growth is reported as 30.2%.
In the case of Nc1ccc(-c2nc3cc(Oc4ccc(Oc5ccc6[nH]c(-c7ccc(N)cc7)nc6c5)cc4)ccc3[nH]2)cc1, the growth is reported as 115%.
For Oc1c(CN2CCN(c3ccccc3F)CC2)cc(Br)c2cccnc12, the growth was 5.26% (active).
With CC(=Nc1ccccc1)C1=C(O)C(Cc2ccc(F)cc2)NC1=O (stereo not drawn) the growth was 18.3%.
NCCOc1ncccc1/C=C1\c2ccccc2-c2ccc(F)cc21 showed a growth of 42.5%.
CCOC(=O)C1=C(C)N=c2s/c(=C\c3cc(Cl)ccc3O)c(=O)n2C1c1ccc(OC)cc1 (stereo not drawn) showed a growth of 85.2%.
Work on CCCCC(O)(c1ccc(Cl)cc1)C(CN1CCOCC1)c1ccc(Cl)cc1 (stereo not drawn) yielded a growth of 17.6%.
Work on O=C(/C=C/c1ccc(C(F)(F)F)cc1)c1ccc(Nc2nc(NCCO)nc(Nc3ccc(Cl)cc3)n2)cc1 yielded a growth of 32.9%.
Work on OC(c1ccccc1)c1nnc(SCc2ccccc2)n1Cc1ccccc1 (stereo not drawn) yielded a growth of 87.6%.
For CCOC(=O)c1cnc2ccc(Cl)cc2c1NCCCN(C)C, the growth was 25.7%.
CC(=O)c1ccc(Cc2ccc(C(C)=O)s2)s1 gave a growth of 93.8%.
CCCCC1CCc2cccc3c(SCC(=O)N(C)c4ccc(Cl)cc4)cc[n+]1c23 (stereo not drawn) showed a growth of 106%.
CCN1C(=O)N(CC)C2C1NN=c1s/c(=C3\C(=O)N(C(C)C)c4ccccc43)c(=O)n12 (stereo not drawn) was tested, and the growth was 25.8%.
Work on Cc1ccc2cccc(Oc3ccc(Nc4ncnc5onc(-c6ccccc6)c45)cc3)c2n1 yielded a growth of 58.5%.
For O=C(NC1C(O)OC(CO)C(O)C1O)NS(=O)(=O)c1ccc(Cl)cc1 (stereo not drawn), the growth was 94.5%.
For O=C(Cc1ccccc1)NC(c1ccc(Cl)cc1)c1c(O)ccc2ccccc12 (stereo not drawn), the growth was 3.12% (active).
With CC(=O)c1ccc2oc(=O)n(Cc3ccc(C#N)cc3)c(=O)c2c1 the growth was 97.5%.
O=C(O)CCC(=O)c1ccc(C2CCCCCC2)cc1 gave a growth of 99.2%.
Work on COc1ccc(Cn2c(Br)c3c(c2-c2cc(OC)c(OC)c(OC)c2)CCc2sc(NC(=O)c4ccc(OC)cc4)nc2-3)cc1 yielded a growth of 84.2%.
For O=c1c2cc(F)ccc2sc2c(Nc3ccncc3)nc3ccccc3c12, the growth was -10.7% (active).
N#Cc1c(N)nc2c(c1N)C(c1ccc(F)cc1)c1ccc(N)cc1O2 (stereo not drawn) was tested, and the growth was 106%.
With CC(=S)NC(=O)C(=O)/C=C1/NC(=O)C(=O)S1 the growth was 99.6%.
Molecule CCOC(=O)c1cc2c(n1Cc1ccccc1OC)-c1oncc1CCC2 has a growth of 30.8%.
In the case of COc1cc(/C=C2\CN(C)C/C(=C\c3cc(CN4CCCC4)c(O)c(OC)c3)C2=O)cc(CN2CCCC2)c1O, the growth is reported as 76.8%.
In the case of COc1c(B(O)O)cccc1-c1nc2ccc3[nH]ncc3c2c2c1C1CCC2C1 (stereo not drawn), the growth is reported as 76.9%.
With COc1cc(OC)cc(N2C(=O)N(Cc3ccc(C(C)(C)C)cc3)c3ccccc3S2(=O)=O)c1 the growth was 84.4%.
For C[C@@H](C(=O)NCCCC#Cc1cnc(Nc2ccc(C#N)cc2)nc1NC1CC1)N(C)C(=O)/C=C/CN(C)C, the growth was 63.2%.
For NCCNc1nc2ccccc2c2c(=O)c3cc(F)cc(Cl)c3sc12, the growth was -70.4% (active).
In the case of c1ccc2cc3c(Nc4ccc(N5CCOCC5)cc4)ccnc3cc2c1, the growth is reported as 81.8%.
O=C(Cn1cc(COc2ncnc3c2cnn3-c2ccccc2)nn1)Nc1ccccn1 gave a growth of 90.3%.
CNCCNc1nc2ccccc2c2c(=O)c3cccc(C)c3sc12 was tested, and the growth was 41.4%.
Cn1nc(C(C)(C)C)cc1NC(=O)Cc1ccc(/C=C2\C(=O)Nc3ccccc32)cc1 showed a growth of 42.1%.

What follows are molecules tested on SK-MEL-5 melanoma in the same assay as above. Conditions: 10 µM unless noted.
For CNC(=O)c1cc(Oc2ccc(CC(=O)Nc3cc(C(C)(C)C)cn3C)cc2)ccn1, the growth was 8.83% (active).
With COc1ccccc1C(=O)O/N=C(\N)Cc1cccc2ccccc12 the growth was 70.4%.
Molecule COc1cc(/C=C2\CN(C)C/C(=C\c3cc(CN4CCOCC4)c(O)c(OC)c3)C2=O)cc(CN2CCOCC2)c1O has a growth of 72.3%.
O=C1c2ccc3c4c(ccc(c24)C(=O)N1CCCCO)C(=O)N(CCCCO)C3=O was tested, and the growth was 78.4%.
COc1ccc(-c2cc(=O)c3c(OC)c4ccoc4c(/C=C/C=O)c3o2)cc1 showed a growth of 32.1%.
In the case of COc1ccc2occ(C3=C(c4c[nH]c5ccccc45)C(=O)NC3=O)c2c1, the growth is reported as 47.4%.
Work on CCCC(=O)CC(C)=O.CCCC(=O)CC(C)=O.[Cu] yielded a growth of 103%.
Work on O=C(Nc1ccc(N2CCNCC2)cc1)c1[nH]ncc1Nc1cc(C2CC2)ncn1 yielded a growth of 52.3%.
Nc1ccc(-c2nc3cc(Oc4ccc(Oc5ccc6[nH]c(-c7ccc(N)cc7)nc6c5)cc4)ccc3[nH]2)cc1 was tested, and the growth was 87.5%.
Oc1c(CN2CCN(c3ccccc3F)CC2)cc(Br)c2cccnc12 was tested, and the growth was -10.3% (active).
For CC(=Nc1ccccc1)C1=C(O)C(Cc2ccc(F)cc2)NC1=O (stereo not drawn), the growth was 25.1%.
Molecule NCCOc1ncccc1/C=C1\c2ccccc2-c2ccc(F)cc21 has a growth of 25.1%.
Work on CCOC(=O)C1=C(C)N=c2s/c(=C\c3cc(Cl)ccc3O)c(=O)n2C1c1ccc(OC)cc1 (stereo not drawn) yielded a growth of 88.5%.
Molecule CCCCC(O)(c1ccc(Cl)cc1)C(CN1CCOCC1)c1ccc(Cl)cc1 (stereo not drawn) has a growth of 13.3%.
Work on O=C(/C=C/c1ccc(C(F)(F)F)cc1)c1ccc(Nc2nc(NCCO)nc(Nc3ccc(Cl)cc3)n2)cc1 yielded a growth of 84.7%.
OC(c1ccccc1)c1nnc(SCc2ccccc2)n1Cc1ccccc1 (stereo not drawn) was tested, and the growth was 96.7%.
With CCOC(=O)c1cnc2ccc(Cl)cc2c1NCCCN(C)C the growth was -50.8% (active).
Molecule CC(=O)c1ccc(Cc2ccc(C(C)=O)s2)s1 has a growth of 100%.
CCCCC1CCc2cccc3c(SCC(=O)N(C)c4ccc(Cl)cc4)cc[n+]1c23 (stereo not drawn) showed a growth of 102%.
With CCN1C(=O)N(CC)C2C1NN=c1s/c(=C3\C(=O)N(C(C)C)c4ccccc43)c(=O)n12 (stereo not drawn) the growth was 2.79% (active).
Molecule Cc1ccc2cccc(Oc3ccc(Nc4ncnc5onc(-c6ccccc6)c45)cc3)c2n1 has a growth of 46.3%.
O=C(NC1C(O)OC(CO)C(O)C1O)NS(=O)(=O)c1ccc(Cl)cc1 (stereo not drawn) showed a growth of 104%.
For O=C(Cc1ccccc1)NC(c1ccc(Cl)cc1)c1c(O)ccc2ccccc12 (stereo not drawn), the growth was -49.5% (active).
Work on CC(=O)c1ccc2oc(=O)n(Cc3ccc(C#N)cc3)c(=O)c2c1 yielded a growth of 105%.
With O=C(O)CCC(=O)c1ccc(C2CCCCCC2)cc1 the growth was 105%.
COc1ccc(Cn2c(Br)c3c(c2-c2cc(OC)c(OC)c(OC)c2)CCc2sc(NC(=O)c4ccc(OC)cc4)nc2-3)cc1 gave a growth of 86.7%.
In the case of O=c1c2cc(F)ccc2sc2c(Nc3ccncc3)nc3ccccc3c12, the growth is reported as 75%.
Work on N#Cc1c(N)nc2c(c1N)C(c1ccc(F)cc1)c1ccc(N)cc1O2 (stereo not drawn) yielded a growth of 96.1%.
In the case of CC(=S)NC(=O)C(=O)/C=C1/NC(=O)C(=O)S1, the growth is reported as 104%.
For CCOC(=O)c1cc2c(n1Cc1ccccc1OC)-c1oncc1CCC2, the growth was 6.57% (active).
For COc1cc(/C=C2\CN(C)C/C(=C\c3cc(CN4CCCC4)c(O)c(OC)c3)C2=O)cc(CN2CCCC2)c1O, the growth was 89.3%.
COc1c(B(O)O)cccc1-c1nc2ccc3[nH]ncc3c2c2c1C1CCC2C1 (stereo not drawn) was tested, and the growth was 75.7%.
COc1cc(OC)cc(N2C(=O)N(Cc3ccc(C(C)(C)C)cc3)c3ccccc3S2(=O)=O)c1 showed a growth of 85.8%.
With C[C@@H](C(=O)NCCCC#Cc1cnc(Nc2ccc(C#N)cc2)nc1NC1CC1)N(C)C(=O)/C=C/CN(C)C the growth was 35.9%.
NCCNc1nc2ccccc2c2c(=O)c3cc(F)cc(Cl)c3sc12 gave a growth of 85.5%.
With c1ccc2cc3c(Nc4ccc(N5CCOCC5)cc4)ccnc3cc2c1 the growth was 89.6%.
In the case of O=C(Cn1cc(COc2ncnc3c2cnn3-c2ccccc2)nn1)Nc1ccccn1, the growth is reported as 92.3%.
With CNCCNc1nc2ccccc2c2c(=O)c3cccc(C)c3sc12 the growth was 46.3%.
In the case of Cn1nc(C(C)(C)C)cc1NC(=O)Cc1ccc(/C=C2\C(=O)Nc3ccccc32)cc1, the growth is reported as 5.57% (active).
